In the supplement of paper PMC10849652:
The full data set covers some 8,800 targets. This sample favours those with a hit. About 0.5% of all pairs of compound and target were hits.

Assays:
Assay in all cases: log2 fold change, soluble protein after heating vs DMSO (PISA); higher = thermal stabilisation; K562 lysate, 10 uM; active = over 0.2 and 3.5 SD of the protein, either way, in both replicates (recomputed)
ibrutinib = compound: C=CC(=O)N1CCC[C@@H](n2nc(-c3ccc(Oc4ccccc4)cc3)c3c(N)ncnc32)C1 [ibrutinib]
How it was run: (§1)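 Soluble protein was defined as the supernatant remaining after 21,000xg for 90 min, following pooling of heated aliquots and adjustment to 0.5% NP-40 at 4°C. Before that, crude K562 extract at 1 mg/mL protein in PBS pH 7.4 with 1 mM MgCl2 was treated with 10 μM compound for 30 min and heated for 3 min across 48°C-58°C. Quantification used TMTpro 16plex LC-MS/MS with channel sums equalised, and values are log-two fold changes in thermal stability relative to solvent controls from duplicates.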

[1] = compound: CC(=O)c1cnc2ccc(-c3cc(Cl)c(O)c(Cl)c3)nc2c1N[C@H]1CC[C@H](CN(C)C)CC1
How it was run: as §1

ralimetinib = compound: CC(C)(C)Cn1c(N)nc2ccc(-c3[nH]c(C(C)(C)C)nc3-c3ccc(F)cc3)nc21 [ralimetinib]
How it was run: as §1

[2] = compound: CC(C)(O)CC(=O)NCCn1ccc2ncnc(Nc3ccc(Oc4cccc(C(F)(F)F)c4)c(Cl)c3)c21
How it was run: as §1

[3] = compound: CC(C)C1=C2N=C(C=C(N2N=C1)NCC3=CC=CC=C3)NCCCCCCN
How it was run: as §1

[4] = compound: CC1=C(C(CC(=O)N1)C2=CC=C(C=C2)C(F)(F)F)C(=O)NC3=C(C=C4C(=C3)C=NN4)F
How it was run: as §1

[5] = compound: CC1=C(C2=C(C=C1)C(=O)C3=CC=CC=C3N2CCCN)C
How it was run: as §1

[6] = compound: CC1=C(C=C(C=C1)NC(=O)C2=CC(=CC=C2)C(C)(C)C#N)NC3=CC4=C(C=C3)N=CN(C4=O)C
How it was run: as §1

[7] = compound: CC1=C(C=C(C=C1)NC(=O)C2=CC(=CC=C2)N(C)C)NC(=O)C3=CC=C(C=C3)O
How it was run: as §1

[8] = compound: CC1=CC=C(C=C1)SC2=C3C=C(SC3=CN=C2)C(=O)N
How it was run: as §1

vemurafenib = compound: CCCS(=O)(=O)Nc1ccc(F)c(C(=O)c2c[nH]c3ncc(-c4ccc(Cl)cc4)cc23)c1F [vemurafenib]
How it was run: as §1

[9] = compound: CCCS(=O)(=O)Nc1ccc(F)c(C(=O)c2c[nH]c3ncc(Cl)cc23)c1F
How it was run: as §1

barasertib = compound: CCN(CCCOc1ccc2c(Nc3cc(CC(=O)Nc4cccc(F)c4)[nH]n3)ncnc2c1)CCOP(=O)(O)O [barasertib]
How it was run: as §1

[10] = compound: CC[C@@H]1C(=O)N(C)c2cnc(Nc3ccc(C(=O)NC4CCN(C)CC4)cc3OC)nc2N1C1CCCC1
How it was run: as §1

volasertib = compound: CC[C@@H]1C(=O)N(C)c2cnc(Nc3ccc(C(=O)N[C@H]4CC[C@H](N5CCN(CC6CC6)CC5)CC4)cc3OC)nc2N1C(C)C [volasertib]
How it was run: as §1

[11] = compound: CCn1c(C(=O)N(C2CC2)C2CC2)cc2c3c(ncn3C)c(Nc3cc(C)n(C)n3)nc21
How it was run: as §1

[12] = compound: CCn1cc(-c2ccnc3[nH]c(-c4cccc(CN(C)C)c4)cc23)c(-c2ccc(NC(=O)N(C)C)cc2)n1
How it was run: as §1

[13] = compound: CN1CCC(CNc2ccc3ncc(-c4cccc(OC(F)(F)F)c4)n3n2)CC1
How it was run: as §1

saracatinib = compound: CN1CCN(CCOc2cc(OC3CCOCC3)c3c(Nc4c(Cl)ccc5c4OCO5)ncnc3c2)CC1 [saracatinib]
How it was run: as §1

sotrastaurin = compound: CN1CCN(c2nc(C3=C(c4c[nH]c5ccccc45)C(=O)NC3=O)c3ccccc3n2)CC1 [sotrastaurin]
How it was run: as §1

Measured: log2 fold change

XPO6 (UniProt Q96QU8)
inactive: ibrutinib -0.013 | [1] 0.018 | ralimetinib 0.006 | [2] -0.006 | [3] -0.033 | [4] -0.003 | [5] -0.024 | [6] 0.028 | [7] 0.062 | [8] -0.006 | vemurafenib 0.033 | [9] 0.013 | barasertib 0.062 | [10] -0.03 | volasertib -0.058 | [11] -0.049 | [12] 0.448 | [13] 0.071 | saracatinib -0.007 | sotrastaurin 0

WIPI2 (UniProt Q9Y4P8)
UniProt Q9Y4P8, sequence (Q9Y4P8 whole entry, looked up): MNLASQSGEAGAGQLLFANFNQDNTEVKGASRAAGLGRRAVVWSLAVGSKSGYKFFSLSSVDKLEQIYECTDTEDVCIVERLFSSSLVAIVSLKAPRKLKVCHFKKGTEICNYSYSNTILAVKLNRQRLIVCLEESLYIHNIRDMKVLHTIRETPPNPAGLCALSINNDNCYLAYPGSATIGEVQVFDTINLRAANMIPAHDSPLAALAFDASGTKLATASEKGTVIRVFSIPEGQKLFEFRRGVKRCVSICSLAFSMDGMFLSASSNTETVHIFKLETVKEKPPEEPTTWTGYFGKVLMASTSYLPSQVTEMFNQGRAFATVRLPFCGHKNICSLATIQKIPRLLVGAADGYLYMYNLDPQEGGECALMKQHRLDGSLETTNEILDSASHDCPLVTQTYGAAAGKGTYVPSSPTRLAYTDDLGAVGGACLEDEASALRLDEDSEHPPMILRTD
inactive: ibrutinib 0.047 | [1] 0.019 | ralimetinib 0.026 | [2] 0.018 | [3] 0.022 | [4] 0.042 | [5] -0.018 | [6] 0.006 | [7] -0.013 | [8] -0.003 | vemurafenib -0.028 | [9] 0.012 | barasertib -0.06 | [10] -0.073 | volasertib -0.022 | [11] 0.002 | [12] -0.108 | [13] 0.09 | saracatinib 0.01 | sotrastaurin -0.002

VCPIP1 (UniProt Q96JH7)
UniProt Q96JH7, sequence (Q96JH7 whole entry, looked up): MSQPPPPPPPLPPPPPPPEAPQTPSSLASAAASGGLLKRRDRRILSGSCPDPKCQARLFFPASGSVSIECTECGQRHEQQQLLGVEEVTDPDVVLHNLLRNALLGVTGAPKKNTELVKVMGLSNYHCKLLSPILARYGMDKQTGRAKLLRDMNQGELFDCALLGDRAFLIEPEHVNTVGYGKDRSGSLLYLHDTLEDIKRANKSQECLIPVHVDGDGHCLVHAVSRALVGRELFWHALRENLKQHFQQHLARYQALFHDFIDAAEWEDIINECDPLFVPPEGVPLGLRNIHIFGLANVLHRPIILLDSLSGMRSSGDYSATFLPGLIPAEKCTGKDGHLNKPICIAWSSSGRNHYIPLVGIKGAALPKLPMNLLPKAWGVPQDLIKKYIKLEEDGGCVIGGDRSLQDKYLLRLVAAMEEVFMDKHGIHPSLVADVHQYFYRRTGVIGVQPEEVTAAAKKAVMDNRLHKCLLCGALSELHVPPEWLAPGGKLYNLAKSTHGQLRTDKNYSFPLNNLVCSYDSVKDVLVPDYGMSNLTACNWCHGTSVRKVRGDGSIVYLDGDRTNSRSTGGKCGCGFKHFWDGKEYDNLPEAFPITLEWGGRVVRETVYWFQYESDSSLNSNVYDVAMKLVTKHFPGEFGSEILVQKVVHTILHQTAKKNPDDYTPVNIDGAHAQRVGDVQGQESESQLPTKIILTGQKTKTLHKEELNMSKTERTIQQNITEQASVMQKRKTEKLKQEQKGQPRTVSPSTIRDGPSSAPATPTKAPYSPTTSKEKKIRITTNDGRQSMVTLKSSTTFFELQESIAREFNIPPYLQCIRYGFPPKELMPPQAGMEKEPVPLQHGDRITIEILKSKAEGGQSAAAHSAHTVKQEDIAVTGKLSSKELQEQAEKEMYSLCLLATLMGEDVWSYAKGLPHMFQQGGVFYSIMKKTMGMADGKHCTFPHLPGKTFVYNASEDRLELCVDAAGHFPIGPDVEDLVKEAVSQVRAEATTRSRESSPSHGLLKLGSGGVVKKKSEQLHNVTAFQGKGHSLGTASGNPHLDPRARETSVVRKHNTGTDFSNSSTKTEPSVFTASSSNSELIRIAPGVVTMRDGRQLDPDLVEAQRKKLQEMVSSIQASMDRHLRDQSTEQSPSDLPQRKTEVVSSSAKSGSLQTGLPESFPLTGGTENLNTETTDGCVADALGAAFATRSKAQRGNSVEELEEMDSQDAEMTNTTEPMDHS
inactive: ibrutinib 0.002 | [1] 0.01 | ralimetinib 0.009 | [2] 0.011 | [3] -0.029 | [4] -0.021 | [5] -0.05 | [6] -0.007 | [7] 0.048 | [8] -0.017 | vemurafenib 0.008 | [9] -0.04 | barasertib 0.051 | [10] -0.006 | volasertib -0.047 | [11] 0.011 | [12] -0.12 | [13] 0.049 | saracatinib -0.03 | sotrastaurin 0.035

XPNPEP1 isoform 3 (UniProt Q9NQW7)
UniProt Q9NQW7, sequence (Q9NQW7 whole entry, looked up): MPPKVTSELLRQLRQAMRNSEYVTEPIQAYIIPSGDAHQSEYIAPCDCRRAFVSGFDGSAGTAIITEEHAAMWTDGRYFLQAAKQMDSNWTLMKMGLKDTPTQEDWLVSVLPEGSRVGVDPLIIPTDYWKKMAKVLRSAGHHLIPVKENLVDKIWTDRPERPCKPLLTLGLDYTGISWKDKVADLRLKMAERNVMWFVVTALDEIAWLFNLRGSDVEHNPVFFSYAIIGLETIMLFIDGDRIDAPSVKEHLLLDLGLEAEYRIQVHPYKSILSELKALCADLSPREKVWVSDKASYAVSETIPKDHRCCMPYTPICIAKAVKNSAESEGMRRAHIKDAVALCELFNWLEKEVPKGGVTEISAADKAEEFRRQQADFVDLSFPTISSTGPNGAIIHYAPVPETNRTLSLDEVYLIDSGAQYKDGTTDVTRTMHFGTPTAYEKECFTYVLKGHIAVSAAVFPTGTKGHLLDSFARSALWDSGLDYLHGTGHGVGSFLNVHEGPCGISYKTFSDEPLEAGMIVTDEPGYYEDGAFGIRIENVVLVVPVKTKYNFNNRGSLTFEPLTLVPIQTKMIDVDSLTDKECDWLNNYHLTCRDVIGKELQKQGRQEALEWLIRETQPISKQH
inactive: ibrutinib 0.012 | [1] -0.007 | ralimetinib 0.017 | [2] -0.026 | [3] -0.009 | [4] 0.007 | [5] -0.026 | [6] -0.025 | [7] -0.005 | [8] 0.002 | vemurafenib 0.001 | [9] 0.015 | barasertib 0.008 | [10] -0.044 | volasertib -0.054 | [11] 0.014 | [12] -0.022 | [13] 0.019 | saracatinib -0.001 | sotrastaurin -0.016

WDR3 (UniProt Q9UNX4)
UniProt Q9UNX4, sequence (Q9UNX4 whole entry, looked up): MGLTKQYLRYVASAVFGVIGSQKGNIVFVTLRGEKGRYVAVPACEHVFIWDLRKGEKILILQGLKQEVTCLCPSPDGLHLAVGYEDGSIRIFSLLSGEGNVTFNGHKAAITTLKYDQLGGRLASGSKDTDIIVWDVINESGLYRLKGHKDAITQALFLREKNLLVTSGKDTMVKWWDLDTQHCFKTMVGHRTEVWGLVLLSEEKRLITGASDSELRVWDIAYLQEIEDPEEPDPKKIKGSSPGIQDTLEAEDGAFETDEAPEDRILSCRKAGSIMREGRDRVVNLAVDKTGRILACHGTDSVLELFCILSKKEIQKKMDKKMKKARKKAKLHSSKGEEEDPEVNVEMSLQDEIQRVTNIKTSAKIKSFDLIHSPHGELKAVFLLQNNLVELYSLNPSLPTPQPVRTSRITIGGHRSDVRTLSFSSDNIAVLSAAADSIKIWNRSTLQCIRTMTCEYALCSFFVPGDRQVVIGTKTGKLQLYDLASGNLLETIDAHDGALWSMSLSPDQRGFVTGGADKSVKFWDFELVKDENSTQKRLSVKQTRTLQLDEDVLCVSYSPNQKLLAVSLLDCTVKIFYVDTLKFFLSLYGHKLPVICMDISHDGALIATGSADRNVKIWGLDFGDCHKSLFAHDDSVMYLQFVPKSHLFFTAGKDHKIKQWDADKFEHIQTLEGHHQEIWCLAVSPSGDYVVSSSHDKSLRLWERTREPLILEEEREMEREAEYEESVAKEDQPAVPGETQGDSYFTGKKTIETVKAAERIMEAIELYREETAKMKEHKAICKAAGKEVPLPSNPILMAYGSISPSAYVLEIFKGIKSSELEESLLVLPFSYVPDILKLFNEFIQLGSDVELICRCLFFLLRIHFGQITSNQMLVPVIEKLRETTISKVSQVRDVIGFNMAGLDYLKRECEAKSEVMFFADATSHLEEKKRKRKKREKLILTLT
inactive: ibrutinib 0 | [1] 0.014 | ralimetinib 0.021 | [2] 0.025 | [3] -0.033 | [4] 0.015 | [5] -0.032 | [6] -0.021 | [7] -0.001 | [8] 0.03 | vemurafenib -0.01 | [9] 0.011 | barasertib 0.042 | [10] -0.063 | volasertib -0.043 | [11] 0.01 | [12] -0.024 | [13] 0.019 | saracatinib 0.002 | sotrastaurin 0.062

VRK1 (UniProt Q99986)
UniProt Q99986, sequence (Q99986 whole entry, looked up): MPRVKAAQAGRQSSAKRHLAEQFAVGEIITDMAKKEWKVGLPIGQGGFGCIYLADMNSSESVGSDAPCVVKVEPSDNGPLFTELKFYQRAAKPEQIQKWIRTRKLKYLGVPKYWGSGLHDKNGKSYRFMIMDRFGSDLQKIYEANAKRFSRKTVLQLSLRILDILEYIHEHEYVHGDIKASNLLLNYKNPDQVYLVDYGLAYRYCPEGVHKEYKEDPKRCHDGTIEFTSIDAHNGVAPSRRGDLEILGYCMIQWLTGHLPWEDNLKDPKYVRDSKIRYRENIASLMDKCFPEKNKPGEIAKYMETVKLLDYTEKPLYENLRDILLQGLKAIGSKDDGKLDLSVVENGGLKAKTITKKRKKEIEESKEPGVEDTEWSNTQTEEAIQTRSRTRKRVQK
inactive: ibrutinib 0.008 | [1] 0.035 | ralimetinib 0.122 | [2] 0.005 | [3] -0.008 | [4] -0.013 | [5] 0.007 | [6] -0.015 | [7] 0.018 | [8] 0.003 | vemurafenib 0.024 | [9] 0.024 | barasertib -0.002 | [10] -0.051 | volasertib -0.03 | [11] 0 | [12] -0.041 | [13] 0.031 | saracatinib 0.002 | sotrastaurin 0.178

ZFYVE19 (UniProt Q96K21)
UniProt Q96K21, sequence (Q96K21 whole entry, looked up): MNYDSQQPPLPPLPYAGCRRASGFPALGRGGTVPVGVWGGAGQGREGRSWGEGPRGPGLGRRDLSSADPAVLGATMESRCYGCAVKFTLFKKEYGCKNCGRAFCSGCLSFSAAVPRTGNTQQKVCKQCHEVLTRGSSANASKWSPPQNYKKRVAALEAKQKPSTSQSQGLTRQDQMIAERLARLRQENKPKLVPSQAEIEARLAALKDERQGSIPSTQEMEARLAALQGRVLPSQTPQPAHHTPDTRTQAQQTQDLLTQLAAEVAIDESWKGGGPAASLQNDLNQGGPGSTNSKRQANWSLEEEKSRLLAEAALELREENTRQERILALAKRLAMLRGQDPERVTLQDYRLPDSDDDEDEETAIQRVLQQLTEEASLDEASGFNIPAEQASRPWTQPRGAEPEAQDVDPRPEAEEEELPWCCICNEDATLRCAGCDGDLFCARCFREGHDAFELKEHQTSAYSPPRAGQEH
active: [12] -0.232
inactive: ibrutinib -0.051 | [1] -0.031 | ralimetinib -0.004 | [2] 0.009 | [3] -0.015 | [4] -0.028 | [5] -0.067 | [6] -0.037 | [7] -0.013 | [8] -0.042 | vemurafenib 0 | [9] 0.02 | barasertib 0.016 | [10] 0.077 | volasertib 0.023 | [11] 0.006 | [13] 0.126 | saracatinib -0.027 | sotrastaurin 0.013

VPS13C (UniProt Q709C8)
inactive: ibrutinib -0.011 | [1] 0.005 | ralimetinib 0.02 | [2] 0.006 | [3] -0.001 | [5] -0.066 | [6] 0.041 | [7] -0.007 | [8] -0.053 | vemurafenib 0.018 | [9] 0.028 | barasertib 0.12 | [10] 0.112 | volasertib -0.017 | [11] -0.01 | [12] 0 | [13] 0.02 | saracatinib 0.028 | sotrastaurin 0.026
active: [4] 0.251
